Source: publication PMC4336329 (PLoS ONE, 2015)
About 14,000 (4.5%) of roughly 310,000 compounds showed an effect of 50% or more. The effect is printed as a negative number. Shown is part of a subset that was picked to be rich in strong results.

target: human ether-à-go-go-related gene (hERG) potassium channel (human, UniProt Q12809); assay: primary screen, population patch clamp on CHO cells stably expressing hERG; higher = less effect of the substance
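Further: peak tail current of the secondary pulse compared with the same well before compound.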

human ether-à-go-go-related gene (hERG) potassium channel, sequence (Q12809 whole entry, looked up): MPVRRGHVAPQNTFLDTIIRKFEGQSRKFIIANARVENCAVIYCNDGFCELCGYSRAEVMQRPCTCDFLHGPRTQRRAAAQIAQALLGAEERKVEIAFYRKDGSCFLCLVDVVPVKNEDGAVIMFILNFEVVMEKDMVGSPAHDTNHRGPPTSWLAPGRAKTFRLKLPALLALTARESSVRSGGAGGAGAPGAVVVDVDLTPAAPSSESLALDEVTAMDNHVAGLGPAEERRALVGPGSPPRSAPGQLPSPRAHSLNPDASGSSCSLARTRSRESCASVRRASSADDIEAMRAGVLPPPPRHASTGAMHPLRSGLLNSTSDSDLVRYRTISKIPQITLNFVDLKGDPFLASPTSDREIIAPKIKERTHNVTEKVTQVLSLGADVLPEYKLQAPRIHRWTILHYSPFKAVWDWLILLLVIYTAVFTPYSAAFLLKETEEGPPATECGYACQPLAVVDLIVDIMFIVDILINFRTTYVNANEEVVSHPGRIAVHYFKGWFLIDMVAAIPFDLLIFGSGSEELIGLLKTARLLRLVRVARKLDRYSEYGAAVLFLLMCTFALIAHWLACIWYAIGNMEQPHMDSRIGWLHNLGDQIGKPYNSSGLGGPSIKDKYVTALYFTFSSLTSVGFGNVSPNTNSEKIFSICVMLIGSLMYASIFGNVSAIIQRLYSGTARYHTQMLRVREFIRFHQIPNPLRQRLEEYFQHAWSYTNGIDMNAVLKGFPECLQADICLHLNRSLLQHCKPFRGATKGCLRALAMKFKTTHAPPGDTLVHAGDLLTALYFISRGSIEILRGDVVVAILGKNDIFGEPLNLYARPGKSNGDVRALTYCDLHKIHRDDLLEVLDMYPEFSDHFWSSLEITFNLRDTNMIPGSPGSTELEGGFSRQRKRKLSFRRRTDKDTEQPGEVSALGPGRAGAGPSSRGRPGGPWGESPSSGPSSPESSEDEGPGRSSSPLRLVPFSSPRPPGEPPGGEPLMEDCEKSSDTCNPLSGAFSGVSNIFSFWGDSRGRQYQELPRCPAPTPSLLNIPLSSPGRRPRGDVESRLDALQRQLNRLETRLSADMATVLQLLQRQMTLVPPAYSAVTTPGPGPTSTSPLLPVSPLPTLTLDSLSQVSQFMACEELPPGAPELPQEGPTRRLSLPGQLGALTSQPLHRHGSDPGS

SMILES	hERG current change (%, negative = inhibition) at 10uM
CC(=O)NNC(=O)c1csc(Cc2c(Cl)sc3ccc(Cl)cc23)n1	-19.6%
COc1ccnc(CN(C)C(=O)C2CCC(=O)N(Cc3cccc(C(F)(F)F)c3)C2)c1 (centres unmarked)	-18.6%
O=C1OC(CC(=O)N(Cc2nnc(-c3ccc(Cl)cc3)o2)C2CC2)c2ccccc21 (centres unmarked)	-67.8%
O=[N+]([O-])c1ccc(Oc2cccc3cccnc23)c([N+](=O)[O-])c1	-52%
COc1ccc2c(C)c(C)c(=O)oc2c1OC	3.4%
CS(=O)(=O)N1CCC(C(=O)N2CCC(Cc3ccccc3)CC2)CC1	-15.1%
CC(=O)OC1c2c(ccc3ccc(=O)oc23)OC(C)(C)C1OC(=O)CC(C)C (centres unmarked)	-30.4%
O=C(CSc1nc(=O)n2ccccc2n1)N1CCCc2ccccc21	-16.8%
O=C(CN1C(=O)c2ccccc2C1=O)Nc1ccc(S(=O)(=O)N2CCOCC2)cc1	-16.9%
COc1ccc(N2CCN(C(=O)CN=C3NS(=O)(=O)C(c4ccc(C)cc4)=C3C)CC2)cc1	-5.05%
Cn1cnnc1SCC(=O)N1N=C2/C(=C/c3ccco3)CCCC2C1c1ccco1 (centres unmarked)	-25.6%
CNC(=S)N1C2CCCC1CC(NC(=O)c1ccc(F)cc1)C2 (centres unmarked)	6.93%
CCOc1ccc(-n2cc(-c3ccccc3)c3c(=O)[nH]cnc32)cc1	17.2%
COc1nnc(-c2ccc(C)c(S(=O)(=O)N(C)C)c2)c2ccccc12	-77.6%
COC(=O)c1[nH]c2ccccc2c1Sc1ccccc1	11.9%
Cc1nn(Cc2ccccc2Cl)c(C)c1C(=O)OCC(=O)N1CC(C)OC(C)C1 (centres unmarked)	1.43%
Cc1ccc(Nc2nc(N)nc(CSc3nnnn3-c3ccccc3)n2)cc1	4.49%
CCc1c(C)sc(NC(=O)CN2CCN(C(=O)c3ccco3)CC2)c1C(=O)OC	-39.7%
CCCCNC(=O)CSc1nc2ccccc2n1S(=O)(=O)c1ccc(Br)cc1	-0.913%
Cc1ccc(NC(=O)C(=O)NNC(=O)c2ccccc2C)cc1Cl	-5.32%
CCN(C(=O)c1ccc(S(=O)(=O)N2CCC(C)CC2)cc1)C1CCS(=O)(=O)C1 (centres unmarked)	7.87%
CC(C)[C@@H](C(=O)NC1CC1)N1C(=O)N2CCc3c([nH]c4ccccc34)[C@@]2(C)C1=O	-6.45%
COc1ccc(OCC(=O)Nc2cccc(C(C)=O)c2)cc1	-7.29%
CCOC(=O)c1ccc(NC(=O)Nc2ccc3c(c2)OCCO3)cc1	10.6%
CN(C)S(=O)(=O)c1ccc(C(=O)Nc2nnc(-c3ccco3)o2)cc1	12.4%
O=C(/C=C/c1ccc(Cl)cc1)NCCN1CCOCC1	-24%
O=C(c1cc(-c2ccncc2)nc2ccccc12)N1CCN(c2ccccc2O)CC1	-64.3%

SMILES	hERG current change (%, negative = inhibition) at 10uM
O=C1C2=C(C(c3ccccc3)=NCCN2)C(c2cccc([N+](=O)[O-])c2)N1c1ccccc1 (centres unmarked)	-21.3%
O=C(Nc1ccc(Cl)cc1)Nc1ccccc1CC[N+](=O)[O-]	7.79%
Cl.N=c1ccn(Cc2cccc(Cl)c2)cc1	2.03%
CC1C/C(=C/c2ccncc2)C(=O)/C(=C/c2ccncc2)C1 (centres unmarked)	-41.9%
CCOC(=O)C(C)Oc1ccc2c(C)cc(=O)oc2c1C(C)=O (centres unmarked)	-13.8%
NC(=O)CC(NC(=O)Cc1ccc(Cl)cc1)c1ccc(NC2CCN(Cc3ccccc3)CC2)c([N+](=O)[O-])c1 (centres unmarked)	-18.5%
COCCn1c(-c2cccc([N+](=O)[O-])c2)nc2c1c(=O)[nH]c(=O)n2Cc1ccccc1	-84.2%
O=C(c1cccc(Br)c1)N1CCCC1	0.701%
CCOc1ccc(/C=N/NC(=O)CN2CCCCC2)cc1OCC	11%
COc1cccc(-n2cnc3c(sc4nc(N5CCOCC5)c5c(c43)CCCC5)c2=O)c1	5.92%
CCOC(=O)C1(CC2CCCCO2)CCN(Cc2nccn2-c2ccc(OC)cc2)CC1 (centres unmarked)	-5.78%
CCOC(=O)c1[nH]c2ccc(Br)cc2c1NC(=O)CCN1CCC(C)CC1	-69.1%
COc1cc(OC)c2ccc(=O)oc2c1C(CCN1CCCC(C)C1)c1ccc2c(c1)OCO2 (centres unmarked)	-61%
Cc1cc(C)c(S(=O)(=O)Nc2ncn[nH]2)cc1C	42.8%
O=C1[C@@H]2[C@H](C(=O)N1Cc1cccnc1)[C@H]1C=C[C@@H]2C1	-3.89%
O=C(NC1CCCCC1)c1ccc(COc2ccccc2)o1	2.32%
O=C(c1c(F)cccc1F)N1CCCC(c2nc(-c3ccc(F)cc3)no2)C1 (centres unmarked)	-6.69%
COc1ccc(N2CCN(C(=O)C3(C)CC3(Cl)Cl)CC2)cc1 (centres unmarked)	2.66%
CCOc1ccc2nc(NCCNC(=O)C(C)C)c(C)cc2c1	-61%
CCOC(=O)C1C(C)N=C2SCC(=O)N2C1c1cccc(Br)c1 (centres unmarked)	-12.6%
Cn1nnc(NC(=O)/C=C/c2ccco2)n1	8.33%
Cc1ccc(C[n+]2cc(-c3ccc(Cl)cc3)n3c2CCC3)cc1.[Cl-]	-51.3%
O=[N+]([O-])c1ccc2[nH]nc(-c3ccccc3)c2c1	9.26%
O=C(COc1ccc([N+](=O)[O-])cc1)N(Cc1ccccc1)Cc1ccccc1	-41.5%
Cc1cc(=O)oc2ccc(OC(=O)c3cccc(S(=O)(=O)N4CCOCC4)c3)cc12	-70.5%
CCCN1C2CCCC1CC(NC(=O)c1ccc(C(C)(C)C)cc1)C2 (centres unmarked)	-37.1%
